HP1b chromo inh: HTS for Inhibitors of HP1-beta Chromodomain Interactions with Methylated Histone Tails; 0.56% of 390,000 active; AlphaScreen HP1-beta / biotin-H3K9me3 peptide binding; Chromobox protein homolog 1 (Homo sapiens), P83916; Potency, µM (series often up to 114 µM), for inactives: at the top dose activity change, negative = inhibition, hits mostly inhibitors; also: nearly all actives have a fitted effect of over 70% in size
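Compound inhibition of the preformed complex between 50 nM HP1-beta and 50 nM biotinylated H3K9me3 peptide was read by AlphaScreen. Buffer was PBS pH 7.4 with 0.01% Tween-20. Incubations ran 30 min at room temperature, with 10 ug/mL donor/acceptor beads.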
G9a inh: qHTS Assay for Inhibitors of Histone Lysine Methyltransferase G9a | Histone-lysine N-methyltransferase EHMT2 (Homo sapiens), Q96KQ7 | G9a H3K9 monomethylation, AlphaScreen, 2 h | 8.8% of 350,000 active | Potency, µM (top dose mostly 102 µM), inactives show at the highest dose activity, negative = inhibition, actives largely listed as inhibitors; also: % is scaled to controls: 0 for no effect and ±100 for the full control effect; nearly all actives have a fitted effect of over 75% in size
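Enzyme 20 nM + cpd, 15 min RT; add b-H3K9 pep 500 nM / SAM 20 uM; 2 h RT; anti-H3K9me1 Ab 0.5 ug/mL + SA donor / anti-rabbit acceptor beads 20 ug/mL each, 10 min; AlphaScreen read.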
PLK1 PBD inh: qHTS for Inhibitors of PLK1-PDB (polo-like kinase 1 - polo-box domain): Primary Screen; Serine/threonine-protein kinase PLK1 (Homo sapiens), P53350; Plk1 PBD binding of FITC phosphopeptide, fluorescence polarization; Potency, µM, for the others: max response, negative = inhibition, actives largely listed as inhibitors; 2.8% of 360,000 active; AID 720504, 2013; also: series mostly up to about 57 µM; % is scaled to controls: 0 for no effect and ±100 for the full control effect; nearly all actives have a fitted effect of over 65% in size
Sfp PPTase inh: qHTS Assay for Inhibitors of Bacillus subtilis Sfp phosphopantetheinyl transferase (PPTase); 4'-phosphopantetheinyl transferase ffp (Bacillus subtilis), Q9F4F7; Biochemical Sfp PPTase activity, qHTS; Potency, µM, for the others: largest response in the series, negative = inhibition, actives largely listed as inhibitors; 3.5% of 310,000 active;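 also: the enzyme is Sfp with the accession as filed and its product quenches rhodamine fluorescence; 0% = enzyme reaction without inhibitor and -100% = no enzyme wells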
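Buffer: 50 mM Hepes-Na pH 7.6, 10 mM MgCl2, 0.01% Nonidet P-40, 0.01% BSA. Enzyme 15 nM, pre-exposed to compound 15 min; substrates then added and fluorescence change tracked over 30 min.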
JMJD2A Tudor inh: qHTS Assay for Inhibitors of JMJD2A-Tudor Domain | Lysine-specific demethylase 4A (Homo sapiens), O75164 | AlphaScreen JMJD2A-Tudor / H3K4me3 peptide binding | Potency, µM (doses to about 114 µM), inactives show at the highest dose activity change, negative = inhibition, hits mostly inhibitors | 4.4% of 390,000 active; also: % is scaled to controls: 0 for no effect and ±100 for the full control effect; nearly all actives have a fitted effect of over 50% in size
Target sequence (O75164 whole entry, looked up, the tested form may be a part): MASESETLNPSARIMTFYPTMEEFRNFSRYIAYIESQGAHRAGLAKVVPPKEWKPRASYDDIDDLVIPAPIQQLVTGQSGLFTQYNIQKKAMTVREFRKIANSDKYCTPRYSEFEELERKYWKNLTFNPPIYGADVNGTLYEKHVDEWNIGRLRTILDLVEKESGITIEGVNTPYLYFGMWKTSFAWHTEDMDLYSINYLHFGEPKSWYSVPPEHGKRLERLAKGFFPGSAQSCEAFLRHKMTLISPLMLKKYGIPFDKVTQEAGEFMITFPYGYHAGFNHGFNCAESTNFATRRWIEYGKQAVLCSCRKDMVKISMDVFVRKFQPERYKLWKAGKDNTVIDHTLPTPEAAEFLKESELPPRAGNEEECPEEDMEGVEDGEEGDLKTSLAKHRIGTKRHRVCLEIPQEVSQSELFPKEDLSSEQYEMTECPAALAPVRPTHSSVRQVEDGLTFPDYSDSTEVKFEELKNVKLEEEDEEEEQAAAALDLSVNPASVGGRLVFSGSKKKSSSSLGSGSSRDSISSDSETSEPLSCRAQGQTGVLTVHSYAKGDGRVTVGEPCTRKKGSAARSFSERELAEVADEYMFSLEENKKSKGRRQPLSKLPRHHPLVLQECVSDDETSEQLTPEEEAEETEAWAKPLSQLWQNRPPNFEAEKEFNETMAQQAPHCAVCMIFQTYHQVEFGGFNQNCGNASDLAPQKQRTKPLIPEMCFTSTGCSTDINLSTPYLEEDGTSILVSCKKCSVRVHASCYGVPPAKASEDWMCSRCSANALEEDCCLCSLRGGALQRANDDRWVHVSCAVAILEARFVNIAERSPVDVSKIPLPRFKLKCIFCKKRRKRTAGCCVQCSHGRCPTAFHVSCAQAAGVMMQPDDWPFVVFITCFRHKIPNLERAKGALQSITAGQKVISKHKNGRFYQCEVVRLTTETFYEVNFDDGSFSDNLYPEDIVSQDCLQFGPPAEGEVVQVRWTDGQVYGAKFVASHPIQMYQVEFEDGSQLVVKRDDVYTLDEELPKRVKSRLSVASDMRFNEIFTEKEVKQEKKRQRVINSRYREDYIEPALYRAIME
BAZ2B inh: qHTS Assay for Inhibitors of BAZ2B; AID 504333, 2011; Bromodomain adjacent to zinc finger domain protein 2B (Homo sapiens), Q9UIF8; AlphaScreen BAZ2B-H3K14Ac peptide displacement; 4.4% of 360,000 active; Potency, µM (titrated, usually from 114 µM), without a hit: at the top dose activity change, negative = inhibition, usual class: inhibitors; also: % is scaled to controls: 0 for no effect and ±100 for the full control effect; nearly all actives have a fitted effect of over 60% in size
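AlphaScreen displacement of biotin-H3(5-23)K14Ac peptide (50 nM final) from BAZ2B (50 nM final) in PBS pH 7.4, 0.01% Tween-20; complex preformed 30 min RT, then compounds (top 110 uM) 30 min RT, beads 20 min dark.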
Numbers without * were called inactive; ? = inconclusive; . = no result shown; [ ] = another dose, or the depositor's remark. An excerpt weighted towards active compounds, which were near 12% of everything screened. Calls follow the shape of the dose curve; as a rule, active = well fitted curve in the direction sought with a large enough effect; inconclusive = small, poorly fitted or top-dose-only effect, or another doubt; inactive = no such curve, though single readings can be large; an effect the other way counts as inactive or inconclusive. Potency is read from the fitted curve at half-maximal effect.

SMILES	HP1b chromo inh	G9a inh	PLK1 PBD inh	Sfp PPTase inh	JMJD2A Tudor inh	BAZ2B inh
COC(=O)CSc1nc2c(c(-c3ccco3)c1C#N)CCCC2	67%	2.2µM*	27µM*	35µM*	-16%	28µM*
COc1ccc(S(=O)(=O)N/N=C(/C)c2ccc(C)o2)cc1	12%	.	-19%	.	-18%	.
O=C(Nc1ccc2oc(=O)c(C(=O)O)cc2c1)Oc1ccccc1	7%	.	?	.	-4%	.
O=C(NCCN1CCCC1)c1ccc(Cn2c(=S)[nH]c3cc4c(cc3c2=O)OCO4)cc1	20%	?	-12%	-1%	40µM*	-34%
C[n+]1cccc2c(Br)ccc([O-])c21	24%	.	?	56µM*	-29%	22%
COc1ccc(-c2nc(-c3ccc4c(c3)OCO4)[nH]c2-c2ccc(OC)cc2)cc1	?	-47%[59 µM]	-10%	15%	13µM*	18µM*
COc1ccccc1C(CNC(=O)C(CCSC)NC(=O)c1ccccc1Cl)N1CCCC1 (centres undefined)	51%	.	0%	.	-5%	.
Cc1ccc(CC2C(=O)N(c3ccccc3)C(=O)C2C)cc1 (centres undefined)	76%	43%	-1%	18%	6%	-6%
CCOc1ccc(CSC(CC(=O)O)C(=O)O)cc1 (centres undefined)	47%	.	-16%	-6%	-4%	79µM*
COC(=O)C1=C(C)N=c2s/c(=C3\C(=O)Nc4ccccc43)c(=O)n2C1c1ccccc1 (centres undefined)	.	7.9µM*	.	1%	.	7.9µM*
O=C1C=C(Nc2cccc3cccnc23)c2ccccc2C1=O	?	35µM*	-11%	-25%	56µM*	56µM*
COc1cc(/C=C2/C(=N)N3OC(C)=CC3=NC2=O)ccc1OC(=O)c1ccco1	4%	-35%	-5%	-1%	-12%	-5%
O=C(Nc1nc(-c2ccccc2)cs1)c1cccc([N+](=O)[O-])c1C(=O)O	34%	50µM*	-15%	6%	-21%	2%
Cc1ccc(C)c(S(=O)(=O)Nc2ccc(O)c(Sc3ncn[nH]3)c2)c1	11%	45µM*	?	?	-18%[11.4 µM]	-7%
COc1cccc(CN2CCNC(=O)C2CC(=O)N2CCCCO2)c1OC (centres undefined)	52%	71µM*	-2%	-24%	1%	0%
Cc1nn(-c2ccc(Cl)cc2)c(=O)c2ccccc12	36%	7%	-8%	2%	-9%	1%
Cc1ccc(NC(=O)CCCc2ccccc2)c([N+](=O)[O-])c1	?	3.2µM*	-4%	3%	?	?
CCOc1ccc(OCCC(=O)OCC(=O)Nc2ccc(Cl)cn2)cc1	7%	4%	1%	.	-21%	-3%
Cc1ccc(/C=C2\SC(=S)N(C3CCS(=O)(=O)C3)C2=O)cc1 (centres undefined)	16%	-6%[59 µM]	-20%	11%	-6%	-11%
Cc1noc(C)c1C(=O)OCC(=O)NCc1ccc(Cl)cc1	38%	13%[12.7 µM]	-6%	.	-4%	0%
COc1cccc(S(=O)(=O)NCc2ccc(C(=O)N3CCN(c4ccccc4)CC3)cc2)c1	15%	63µM*	-1%	18%	-24%	-24%
N#CC(c1ccccc1)N(CCCCl)C(=O)c1ccccc1 (centres undefined)	63%	45µM*	-28%	-3%	3%	5%
Cn1c(SCc2ccc(F)cc2)nc2ccc(C(=O)NCc3ccccc3)cc21	-5%	-3%[59 µM]	.	.	-5%	-26%
Cc1cc(C)c(NC(=O)CCCN2CCOCC2)c(C)c1	23%	-8%[12.7 µM]	-3%	20%	-17%	-3%
COc1ccc2ccc(OC)c(/C=N/NC(=O)c3cc4ccccc4o3)c2c1	.	.	6%	.	.	.
SMILES	HP1b chromo inh	G9a inh	PLK1 PBD inh	Sfp PPTase inh	JMJD2A Tudor inh	BAZ2B inh
N#Cc1c(N)n(-c2ccccc2)c(=O)c2cc([N+](=O)[O-])ccc12	-35%	.	-15%	9%	-6%	4%
CC(C)(CC(=O)O)CC(=O)NCc1c(Cl)cccc1Sc1ccc(Cl)cc1	52%	-2%	4%	12%	-1%	-3%
COCCn1nnnc1CN1CCN(c2cccc(C(F)(F)F)c2)CC1	7%	?	?	-3%	-13%[11.4 µM]	79µM*
COc1ccccc1CN1CC2(CCN(S(C)(=O)=O)CC2)C1	.	1%[12.7 µM]	.	12%	.	.
NC(=O)c1ccc(SCC(=O)OCC(=O)NCC2CCCCC2)c([N+](=O)[O-])c1	14%	45µM*	-14%	.	-6%	8%
CC1CCCCN1C(=O)C(=O)c1cn(CC(=O)N2CCCCCC2)c2ccccc12 (centres undefined)	16%	-4%[12.7 µM]	-11%	-7%	-26%	-22%
CCCCn1c(SCC(=O)c2cc(OC)ccc2OC)nc2cc(S(N)(=O)=O)ccc21	34%	?	?	-9%	-8%	7%
Cc1ccccc1NC(=O)c1cccc(N2C(=O)C3C4CC(C(Br)C4Br)C3C2=O)c1 (centres undefined)	31%	-12%[0.501 µM]	2%	10%	-10%	-10%
CCOc1ccc(N2CC(NC(=O)c3ccc(S(=O)(=O)N4CCCC4)cc3)CC2=O)cc1 (centres undefined)	0%	0%[59 µM]	.	.	-15%	1%
OC(c1cc(Cl)cc(Cl)c1)c1ncc(-c2ccccc2F)[nH]1 (centres undefined)	.	.	1%	.	.	.
O=C(CCn1ccc2cc(S(=O)(=O)N3CCCC3)ccc21)NCc1ccccc1Cl	19%	-6%[59 µM]	.	.	-12%	-11%
CCOC(=O)c1c(NC(=O)COc2ccc(C(C)(C)C)cc2)sc2c1CCCC2	8%	?	.	.	-20%	-15%
O=C(O)COc1ccccc1/C=N/Nc1ccc(S(=O)(=O)Nc2ccc(Cl)cc2)cc1[N+](=O)[O-]	?	35µM*	?	-10%	?	35µM*
COc1ccccc1C(=O)NNC(=S)NC(=O)c1cccs1	.	43%	.	15%	.	-10%
C#CCOCCOCCOCCNc1nc(N2CCN(C(=O)[C@H](Cc3cc4ccccc4[nH]3)n3cc([C@@H](N)C(C)CC)nn3)CC2)nc(N2CCN(C(=O)[C@H](CCCCN)n3cc([C@@H](N)CO)nn3)CC2)n1 (some centres undefined)	.	14%[12.7 µM]	.	1%	.	25µM*
Cn1c(SCc2ccc(Cl)cc2)nnc1C1CC1	36%	32µM*	0%	-11%	1%	-18%
CN(C)c1ccc(/C=C/c2cc[n+]([O-])cc2)cc1	.	50µM*	.	0%	.	-32%
COc1ccc(N2CCN(CC(=O)NC(=O)NC(C)(C)C)CC2)cc1	15%	79µM*	5%	9%	-6%	-13%
